Measurements from the supplement of paper PMC13380429.

Legend:
[1] = test system: Vero E6 infected with SARS-CoV-2; assay: morphology score (similarity to uninfected cells); higher = more like uninfected cells; conditions: 24 h
[2] = test system: Vero E6 infected with SARS-CoV-2; assay: SARS-CoV-2 infection rate relative to infected DMSO; higher = more infection, active = 60 or less; conditions: 24 h

Row | SMILES | morphology score [1] | SARS-CoV-2 infection rate [2]
1 | CN(C)c1cc(CNCC(C)(C)C)c(O)c2c1C[C@H]1C[C@H]3[C@H](N(C)C)C(O)=C(C(N)=O)C(=O)[C@@]3(O)C(O)=C1C2=O [omadacycline] (10 µM) | 0.179 | 97.5% (inactive)
2 | Cc1cc(CC(C)CC(C)(C)C)n(O)c(=O)c1 (stereo unspecified) [piroctone-olamine] (10 µM) | 0.406 | 88% (inactive)
3 | O=C(NCC1CCOCC1)c1cnc(Nc2ccc(Cl)cc2Cl)nc1C(F)(F)F (10 µM) | 0.326 | 96% (inactive)
4 | CC(CCc1ccccc1)NC(C)C(O)c1ccc(O)cc1 (stereo unspecified) [buphenine] (10 µM) | -0.137 | 114% (inactive)
5 | CC[C@@]1(O)C(=O)OCc2c1cc1n(c2=O)Cc2cc3c(CN(C)C)c(O)ccc3nc2-1 [topotecan] (10 µM) | 0.0619 | 108% (inactive)
6 | COc1ccc(C(=O)c2ccccc2O)c(O)c1 [dioxybenzone] (0.833333 µM) | 0.165 | 88% (inactive)
7 | C[C@]12N[C@H](Cc3ccccc31)c1ccccc12 [dizocilpine-(-)] (10 µM) | 0.247 | 106% (inactive)
8 | COc1c(N2C[C@@H]3CCCN[C@@H]3C2)c(F)cc2c(=O)c(C(=O)O)cn(C3CC3)c12 [moxifloxacin] (10 µM) | 0.0295 | 106% (inactive)
9 | O=c1ccc2cc(O[C@@H]3O[C@H](CO)[C@@H](O)[C@H](O)[C@H]3O)c(O)cc2o1 [esculin] (10 µM) | 0.15 | 111% (inactive)
10 | CCc1cc2cc(OC)c(OC)cc2c(Cc2ccccc2)n1 [moxaverine] (10 µM) | 0.495 | 86% (inactive)
11 | Cc1ccc(-n2sc(=O)n(Cc3ccc(F)cc3)c2=O)cc1 (10 µM) | 0.218 | 96% (inactive)
12 | CCCCC/C=C\C/C=C\C/C=C\C/C=C\CCCC(=O)Nc1ccc(O)cc1 (10 µM) | 0.0145 | 106% (inactive)
13 | CC(NC(=O)c1ccccc1/N=C/c1c(O)ccc2ccccc12)c1ccccc1 (stereo unspecified) [sirtinol] (10 µM) | 0.0701 | 99% (inactive)
14 | O=C1C(=C(O)/C=C/c2ccc(O)cc2)C(=O)[C@@](O)([C@@H]2O[C@H](CO)[C@@H](O)[C@H](O)[C@H]2O)C(=O)[C@H]1[C@@H]1O[C@H](CO)[C@@H](O)[C@H](O)[C@H]1O (10 µM) | 0.0573 | 104% (inactive)
15 | Oc1ccc(Cl)c2c1CCC2 [chlorindanol] (10 µM) | 0.109 | 102% (inactive)
16 | NC(=O)c1cccc2cn(-c3ccc([C@@H]4CCCNC4)cc3)nc12 [niraparib] (0.833333 µM) | 0.0643 | 102% (inactive)
17 | CC(=O)SC[C@@H](C)C(=O)N1CCC[C@H]1C(=O)N[C@@H](Cc1ccccc1)C(=O)O [alacepril] (10 µM) | 0.171 | 108% (inactive)
18 | Oc1ccc2[nH]cc(C3=CCNCC3)c2n1 (10 µM) | 0.00585 | 90% (inactive)
19 | CCCCNc1ccc(C(=O)OCCN(C)C)cc1 [tetracaine] (10 µM) | -0.144 | 116% (inactive)
20 | COc1ccc(C(=O)N2CCCC2=O)cc1 [aniracetam] (10 µM) | 0.0647 | 106% (inactive)
21 | CCCC(=O)O[C@]1(C(=O)CCl)[C@@H](C)C[C@H]2[C@@H]3CCC4=CC(=O)C=C[C@]4(C)[C@@]3(F)C(=O)C[C@@]21C [clobetasone-butyrate] (10 µM) | 0.344 | 96% (inactive)

Row | SMILES | morphology score [1] | SARS-CoV-2 infection rate [2]
22 | N[C@H](Cc1ccccc1)C(=O)O [D-phenylalanine] (10 µM) | 0.0544 | 104% (inactive)
23 | Oc1c(CN2CCCC2)cc(COCc2ccccc2)c2cccnc12 (10 µM) | 0.0259 | 104% (inactive)
24 | O=C(CN1CCN(Cc2ccc3c(c2)OCO3)CC1)N1c2ccccc2Sc2ccccc21 [fenoverine] (10 µM) | 0.02 | 110% (inactive)
25 | CN(C)CC[C@@H](c1ccc(Cl)cc1)c1ccccn1 [chlorphenamine] (10 µM) | 0.0978 | 97.8% (inactive)
26 | O=C1C=CC(=O)C2=C1C1c3ccccc3C2c2ccccc21 (10 µM) | 0.00761 | 102% (inactive)
27 | COc1cc(C[C@H]2C(=O)OC[C@@H]2Cc2ccc(OC)c(OC)c2)ccc1O [arctigenin] (10 µM) | 0.0564 | 108% (inactive)
28 | Oc1c(Cl)cc(Cl)cc1Sc1cc(Cl)cc(Cl)c1O [bithionol] (10 µM) | -0.096 | 106% (inactive)
29 | CCC(=O)[C@@]1(C)[C@H](C)C[C@H]2[C@@H]3CCC4=CC(=O)C=C[C@]4(C)[C@H]3[C@@H](O)C[C@@]21C [rimexolone] (10 µM) | 0.134 | 98.5% (inactive)
30 | CCn1cnc(C(=O)NC)c1C(=O)NC [ethimizol] (10 µM) | 0.114 | 96.5% (inactive)
31 | Cn1cncc1[C@@](N)(c1ccc(Cl)cc1)c1ccc2c(c1)c(-c1cccc(Cl)c1)cc(=O)n2C [tipifarnib] (0.833333 µM) | 0.398 | 89% (inactive)
32 | CCCNC(C)C(=O)Nc1ccccc1C (stereo unspecified) [prilocaine] (10 µM) | -0.208 | 112% (inactive)
33 | CN1CCN(c2c(F)cc3c(=O)c(C(=O)O)cn4c3c2SCC4)CC1 [rufloxacin] (10 µM) | 0.0805 | 103% (inactive)
34 | C[C@@](Cc1ccc(O)c(O)c1)(NN)C(=O)O [carbidopa] (10 µM) | -0.0523 | 100% (inactive)
35 | CON [methoxyamine] (10 µM) | 0.192 | 99% (inactive)
36 | O=C1NC(=O)/C(=C/c2cccc(C(F)(F)F)c2)S1 (10 µM) | 0.00293 | 106% (inactive)
37 | O=C(NC(=O)c1c(F)cccc1F)Nc1cc(Cl)c(OC(F)(F)C(F)C(F)(F)F)cc1Cl (stereo unspecified) [lufenuron] (10 µM) | -0.0435 | 111% (inactive)
38 | C[Se]C[C@H](N)C(=O)O [Se-methylselenocysteine] (10 µM) | 0.107 | 102% (inactive)
39 | CCN(CC)CCOC(=O)C1(C2CCCCC2)CCCCC1 [dicycloverine] (10 µM) | 0.311 | 90% (inactive)
40 | CCCCOc1nc(N)c2c(n1)N(Cc1cccc(CN3CCCC3)c1)CC(=O)N2 (10 µM) | -0.135 | 106% (inactive)
41 | CC(C)(C)c1[nH]cnc1/C=c1\[nH]c(=O)/c(=C/c2ccccc2)[nH]c1=O [plinabulin] (0.833333 µM) | -0.0585 | 112% (inactive)
42 | Cc1ccc(O)c([C@H](CCN(C(C)C)C(C)C)c2ccccc2)c1 [tolterodine] (10 µM) | 0.35 | 77.5% (inactive)

Row | SMILES | morphology score [1] | SARS-CoV-2 infection rate [2]
43 | N#Cc1ccc(Oc2ccc3c(c2)COB3O)cc1 [crisaborole] (10 µM) | 0.0741 | 105% (inactive)
44 | Fc1ccccc1CNCc1ccc(-c2ccnc3[nH]ccc23)cc1 (10 µM) | -0.0487 | 116% (inactive)
45 | O=C(Nc1cnccc1Cl)N1CCN(Cc2ccc3c(c2)OC(F)(F)O3)CC1 (10 µM) | 0.0915 | 106% (inactive)
46 | Cn1c(=O)c2c(ncn2CCOC(=O)C(C)(C)Oc2ccc(Cl)cc2)n(C)c1=O [etofylline-clofibrate] (10 µM) | -0.162 | 114% (inactive)
47 | O=C(O)CSCC(=O)NC1CCSC1=O (stereo unspecified) [erdosteine] (10 µM) | -0.0411 | 104% (inactive)
48 | O=C(O)/C=C/c1ccc(Cn2ccnc2)cc1 [ozagrel] (10 µM) | 0.12 | 92% (inactive)
49 | O=C(O)COc1ccc(/C=C2\SC(=O)NC2=O)cc1 (10 µM) | 0.0392 | 97% (inactive)
50 | Cc1c(NC(=O)c2cccnc2)c(=O)n(-c2ccccc2)n1C [nifenazone] (10 µM) | 0.0329 | 102% (inactive)
51 | CCc1c(O)cc(O)c(C(=O)c2ccc(OCCN3CCOCC3)c(OC)c2)c1CC(=O)N(CCOC)CCOC (10 µM) | -0.0338 | 102% (inactive)
52 | COC(=O)C1=C(C)NC(C)=C(C(=O)NCCCN2CCC(c3ccccc3)(c3ccccc3)CC2)C1c1ccc([N+](=O)[O-])cc1 (stereo unspecified) (0.833333 µM) | 0.212 | 98.5% (inactive)
53 | CC(C)(O)CNc1nc(Nc2ccnc(C(F)(F)F)c2)nc(-c2cccc(C(F)(F)F)n2)n1 [enasidenib] (10 µM) | 0.237 | 100% (inactive)
54 | CC1Oc2cc(cnc2N)-c2c(nn(C)c2C#N)CN(C)C(=O)c2ccc(F)cc21 (stereo unspecified) (10 µM) | 0.32 | 99.5% (inactive)
55 | C[N+]1(C)[C@@H]2CC[C@H]1C[C@@H](OC(=O)C(O)c1ccccc1)C2 (stereo partly specified) [homatropine-methylbromide] (10 µM) | -0.0363 | 104% (inactive)
56 | Cc1ccc2c(c1)C(=O)[C@]1(O)CCN(c3ccccc3)C1=N2 (racemic) [blebbistatin-(+/-)] (10 µM) | 0.464 | 90.8% (inactive)
57 | C/C=C/c1cc(OC)c(OC)cc1OC [alpha-asarone] (10 µM) | 0.0292 | 98.5% (inactive)
58 | Cc1nc2c(OCc3ccccc3)cccn2c1CC#N (10 µM) | 0.0125 | 110% (inactive)
59 | CC(C)(C)CCN1C[C@@H]2[C@@H](CNC(=O)c3cc(Cl)cc(Cl)c3)[C@@H]2C1 (10 µM) | 0.324 | 86% (inactive)
60 | CCc1cccc(CC)c1NC(=O)N1Cc2[nH]nc(NC(=O)c3ccc(N4CCN(C)CC4)cc3)c2C1 (10 µM) | 0.108 | 113% (inactive)
61 | COc1cccc(NC(=O)/C=C/c2ccc(Cl)cc2)c1 (10 µM) | -0.0484 | 99.5% (inactive)
62 | CC(=O)Nc1ccc(OCC(O)CNC(C)C)cc1 (stereo unspecified) [practolol] (10 µM) | -0.0762 | 106% (inactive)
63 | CC1(C)S[C@@H]2[C@H](NC(=O)[C@H](NC(=O)N3CCN(S(C)(=O)=O)C3=O)c3ccccc3)C(=O)N2[C@H]1C(=O)O [mezlocillin] (10 µM) | 0.0709 | 97% (inactive)
